Assay outcomes: PubChem, National Center for Advancing Translational Sciences (NCATS)
Pf Dd2 inh: Plasmodium falciparum Dd2 growth inhibition; Potency, µM (series often up to 28.9 µM), usual class: inhibitors; P. falciparum Dd2 growth, SYBR Green, 72 h; 120,000 compounds, 4.3% hits; active = well fitted inhibition curve with a large enough effect; note: nearly all actives have a fitted effect of over 65% in size
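Infected erythrocytes (Dd2, 0.3% parasitemia, 2.5% hematocrit final) are added to compound in RPMI-1640/Albumax II medium, grown 72 h at 37C in low oxygen, then lysed with saponin/Triton-X containing SYBR Green and read by fluorescence.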
A number is an active result; . = inactive. Shown is part of a subset that was picked to be rich in hits.

SMILES | Pf Dd2 inh
CCc1nc2c(c(-c3ccc(Cl)cc3)n1)CN(Cc1cccc3ccccc13)CC2 | .
CCOc1ccc(-n2c(SCC(=O)NCC3CCCO3)nc3c([nH]c4ccccc43)c2=O)cc1 (stereo not drawn) | .
O=C(Nc1cnc(-c2ccc(Cl)cc2)nc1)c1ccccc1Cl | .
O=C(NC[C@H]1OC[C@@H](NCc2cnc[nH]2)[C@@H]1O)c1ccncc1 | .
COc1ccc(CCNC(=O)c2cc(=O)c3cc(C)cc(C)c3o2)cc1OC | .
Cc1cnc(CCNC(=O)C2(c3ccccc3)CC2)n1C1CCCCCC1 | 2.24µM
CCCc1nnc([C@H]2CCN(Cc3ccc(NC(C)=O)cc3)C2)o1 | .
C[C@]1(CO)[C@H]2Cc3sc(-c4ccccc4)nc3[C@@H](CC(=O)N3CCOCC3)[C@]2(C)CC[C@H]1O | .
Cc1ccc(Cl)cc1N1CCN(S(=O)(=O)c2ccc3[nH]c4c(c3c2)CCCC4)CC1 | .
CCOc1ccc(-c2c(C)nn3c(C)c(C(=O)Nc4cccc(Cl)c4C)cnc23)cc1OCC | .
COc1ccc(Cl)cc1C(=O)NCc1nnc2ccc(-c3ccc(C)c(C)c3)nn12 | .
C[S+](=O)([O-])c1ccc(-c2nc(C(=O)N3CCCC3)n3ccncc23)cc1 | 12.6µM
CCCCN(CC)CCCNC(=O)c1cn(CC(C)C)c(=O)c2c1c1ccccc1n2C | 7.1µM
CN1CCN(Cc2nc(C3(O)CCN(Cc4ccc(C(F)(F)F)cc4)CC3)cs2)CC1 | .
CCOc1ccc2c(c1)c(=O)c(S(=O)(=O)c1ccc(Cl)cc1)cn2Cc1ccccc1C | 12.6µM
O=C(NCc1ccc2c(c1)CCN2C(=O)c1ccc(Cl)cc1)c1ccco1 | .
O=C(NCCc1ccncc1)c1ccc(OC2CCN(C(=O)C3CC3)CC2)cc1 | .
O=C1Nc2ccccc2C12CN([S+](=O)([O-])c1ccccc1)C2 | .
COC(=O)[C@H](Cc1ccc(OC)cc1)NC(=O)[C@H]1CN(C(=O)c2ccc(N(C)C)cc2)CCN1C(=O)c1cccs1 | 0.14µM
CC(=O)N1CC2(CCN(C(=O)CCC(=O)O)C2)Cc2ccccc21 (stereo not drawn) | .
O=C(O)[C@@H]1CN(Cc2ccccc2)C[C@@H]1C(=O)N1CCCC1 | .
COCCNc1oc(-c2ccccc2)nc1S(=O)(=O)c1ccc(Br)cc1 | .
COc1ccc(NC(=O)Cn2c(=O)n(Cc3ccc(C(=O)NCc4ccccc4Cl)cc3)c(=O)c3ccccc32)cc1OC | .
Cc1ccc(-c2cn3c(n2)sc2cc(C(=O)NCCCN4CCCCC4)ccc23)cc1 | 2.5µM
CC1(c2ccccc2)N(Cc2ccccc2)C(=O)OC12CCN(C(=O)COc1ccccc1)CC2 (stereo not drawn) | .
SMILES | Pf Dd2 inh
COCCn1c(CN2C(=O)N(C)C(=O)C2(C)C)nnc1C1CC(N)C1 (stereo not drawn) | .
CCCNC(=O)N1CCCN(S(=O)(=O)c2ccccc2)CCC(=O)NCC1 | .
Cc1cccc(C(=O)N2CCC3(CC2)c2nc[nH]c2CCN3CC(C)C)n1 | .
O=C(NCc1nnc2cc(-c3nc(C4CC4)no3)ccn12)c1ccc(F)c(F)c1 | .
O=C1N(Cc2ccc(F)cc2)C[C@H]2CN(CC3CC3)CCN12 | .
COCCNc1ccc2nnc(-c3cc(C#N)ccn3)n2n1 | .
COc1cc(C(=O)Nc2ccc(Cl)c(-c3nc4ncccc4o3)c2)cc(OC)c1OC | .
CCOC(=O)c1c(C)oc2nc(C)nc(NCc3ccc(OC)cc3OC)c12 | .
CCc1ccc(NC(=O)C2CCCN2S(=O)(=O)c2cccc3nsnc23)cc1 (stereo not drawn) | .
O=C(Cc1ccc(O)cc1)N1Cc2ccccc2CC2(CCN(Cc3ccncc3)C2)C1 (stereo not drawn) | 7.9µM
COc1cccc(CNC(=O)c2ccc(CSc3nc4ccncc4n3Cc3cccc(C)c3)cc2)c1 | 3.2µM
COc1ccc(-c2cc(N3CCN(C(=O)c4cc5ccccc5[nH]4)CC3)n[nH]2)cc1 | .
CCn1cnnc1CC1CCN(C(=O)Nc2ccccc2)C1 (stereo not drawn) | .
O=C1NC2(CCN(C(=O)c3ccccc3)CC2)COc2ccccc21 | .
COc1ccc(NC(=O)c2sc3nc4c(cc3c2N)CCCCCC4)cc1OC | .
CCNC(=O)O[C@@H]1CC[C@]2(C)C(CC[C@@H](O)[C@H]2CC(=O)NCc2ccc(F)cc2)[C@]1(C)CO (stereo partly drawn) | .
Cc1ccc(SC2CCN(Cc3cc4n(n3)CCNC4)CC2)cc1 | 10µM
CCOCCn1cnc(-c2ccccc2)c1-c1ccccc1OCC(N)=O | .
O=C(c1cc2ccc3cccnc3c2[nH]1)N1CCN(c2cccc(C(F)(F)F)c2)CC1 | .
CCNC(=O)N1CC(N(CC)C2CCOCC2)C1 | .
CNc1cc(C2CC(NC(=O)COc3ccc(Cl)cc3C)C2)nc(N)n1 (stereo not drawn) | 7.9µM
Cc1ccc([S+](=O)([O-])N2CCCC(c3nn(-c4ccccc4)c(=O)[nH]3)C2)cc1 (stereo not drawn) | .
COc1cc(NC(=O)CSc2nc3ccccc3nc2Cc2ccc(Cl)cc2)cc(OC)c1 | .
CCN1c2cc(C(=O)Nc3ccc(OC)cc3)ccc2C(=O)N2CCCCCC21 (stereo not drawn) | .
